Experimental data: the supplement of paper PMC8728848
About 410 targets per protein were measured; listed, in parts, are those with the strongest signals and a random draw of the rest.

Assays:
Assay in all cases: glycan array binding signal (z-score within array); higher = stronger binding
Settings in all cases: glycan notation: IUPAC condensed, linker removed
Fuc(a1-2)Gal(b1-3)GalNAc = target: Fuc(a1-2)Gal(b1-3)GalNAc
Method in brief: (§1)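 Columns mapping to the same glycan were averaged after glycan names were converted to IUPAC-condensed notation. The data come from 3228 arrays in the Consortium for Functional Glycomics database, limited to those with an available protein sequence. Binding is reported as a within-array Z-score averaged across arrays of one protein sequence and across linkers.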

[1] = target: Fuc(a1-2)Gal(b1-3)GalNAc(b1-3)Gal
Method in brief: as §1

[2] = target: Fuc(a1-2)Gal(b1-3)GlcNAc(b1-3)Gal(b1-4)Glc
Method in brief: as §1

Fuc(a1-2)Gal(b1-4)Glc = target: Fuc(a1-2)Gal(b1-4)Glc
Method in brief: as §1

[3] = target: Fuc(a1-2)[GalNAc(a1-3)]Gal(b1-4)Glc
Method in brief: as §1

Fuc(a1-3)GlcNAc = target: Fuc(a1-3)GlcNAc
Method in brief: as §1

[4] = target: Fuc(a1-3)[Gal3S(b1-4)]Glc6S
Method in brief: as §1

Gal(a1-3)Gal = target: Gal(a1-3)Gal
Method in brief: as §1

[5] = target: Gal(a1-4)Gal(b1-4)GlcNAc(b1-2)Man(a1-3)[Gal(a1-4)Gal(b1-4)GlcNAc(b1-2)Man(a1-6)]Man(b1-4)GlcNAc(b1-4)GlcNAc
Method in brief: as §1

[6] = target: Gal(a1-4)Gal(b1-4)GlcNAc(b1-3)Gal(b1-4)Glc
Method in brief: as §1

Gal(b1-3)GlcNAc = target: Gal(b1-3)GlcNAc
Method in brief: as §1

[7] = target: Gal(b1-3)GlcNAc(b1-3)Gal(b1-4)Glc
Method in brief: as §1

[8] = target: Gal(b1-3)[Fuc(a1-4)]GlcNAc
Method in brief: as §1

[9] = target: Gal(b1-3)[Fuc(a1-4)]GlcNAc(b1-3)Gal(b1-4)[Fuc(a1-3)]GlcNAc
Method in brief: as §1

[10] = target: Gal(b1-3)[Neu5Ac(b2-6)]GalNAc
Method in brief: as §1

[11] = target: Gal(b1-4)GlcNAc(b1-2)Man(a1-6)[GlcNAc(b1-2)Man(a1-3)]Man(b1-4)GlcNAc(b1-4)GlcNAc
Method in brief: as §1

[12] = target: Gal(b1-4)GlcNAc(b1-6)Gal(b1-4)GlcNAc
Method in brief: as §1

[13] = target: Gal(b1-4)GlcNAc(b1-6)GalNAc
Method in brief: as §1

Gal3S(b1-4)Glc = target: Gal3S(b1-4)Glc
Method in brief: as §1

Gal3S6S(b1-4)GlcNAc6S = target: Gal3S6S(b1-4)GlcNAc6S
Method in brief: as §1

Gal6S(b1-4)Glc = target: Gal6S(b1-4)Glc
Method in brief: as §1

[14] = target: GalNAc(b1-3)Gal(a1-4)Gal(b1-4)GlcNAc
Method in brief: as §1

Glc(a1-6)Glc(a1-6)Glc = target: Glc(a1-6)Glc(a1-6)Glc
Method in brief: as §1

Glc(b1-4)Glc = target: Glc(b1-4)Glc
Method in brief: as §1

[15] = target: GlcNAc(b1-3)[GlcNAc(b1-4)][GlcNAc(b1-6)]GlcNAc
Method in brief: as §1

Kdn(a2-3)Gal(b1-3)GalNAc = target: Kdn(a2-3)Gal(b1-3)GalNAc
Method in brief: as §1

[16] = target: Man(a1-2)Man(a1-2)Man(a1-3)Man
Method in brief: as §1

[17] = target: Man(a1-3)[Man(a1-6)]Man(a1-6)[Man(a1-3)]Man(b1-4)GlcNAc(b1-4)GlcNAc
Method in brief: as §1

[18] = target: Neu5Ac(a2-3)Gal(b1-3)GlcNAc(b1-3)GalNAc
Method in brief: as §1

[19] = target: Neu5Ac(a2-3)Gal(b1-4)GlcNAc(b1-3)Gal(b1-4)GlcNAc(b1-3)Gal(b1-4)GlcNAc
Method in brief: as §1

B1: SBD (Rhizopus oryzae), P07683 (protein)
chain: ASIPSSASVQLDSYNYDGSTFSGKIYVKNIAYSKKVTVVYADGSDNWNNNGNIIAASFSGPISGSNYEYWTFSASVKGIKEFYIKYEVSGKTYYDNNNSANYQVS
glycan array binding signal (z-score) (Fuc(a1-2)Gal(b1-3)GalNAc): 0.019 | glycan array binding signal (z-score) [1]: 2.93 | glycan array binding signal (z-score) [2]: 2.1 | glycan array binding signal (z-score) (Fuc(a1-2)Gal(b1-4)Glc): -0.623 | glycan array binding signal (z-score) [3]: -0.2 | glycan array binding signal (z-score) (Fuc(a1-3)GlcNAc): 0.165 | glycan array binding signal (z-score) [4]: 0.589 | glycan array binding signal (z-score) (Gal(a1-3)Gal): -0.697 | glycan array binding signal (z-score) [5]: 2.59 | glycan array binding signal (z-score) [6]: 0.2 | glycan array binding signal (z-score) (Gal(b1-3)GlcNAc): 0.042 | glycan array binding signal (z-score) [7]: 2.02 | glycan array binding signal (z-score) [8]: -0.029 | glycan array binding signal (z-score) [9]: 0.121 | glycan array binding signal (z-score) [10]: -0.657 | glycan array binding signal (z-score) [11]: -0.081 | glycan array binding signal (z-score) [12]: 0.47 | glycan array binding signal (z-score) [13]: -0.13 | glycan array binding signal (z-score) (Gal3S(b1-4)Glc): 0.207 | glycan array binding signal (z-score) (Gal3S6S(b1-4)GlcNAc6S): 0.19 | glycan array binding signal (z-score) (Gal6S(b1-4)Glc): -0.476 | glycan array binding signal (z-score) [14]: -0.155 | glycan array binding signal (z-score) (Glc(a1-6)Glc(a1-6)Glc): -0.213 | glycan array binding signal (z-score) (Glc(b1-4)Glc): -0.436 | glycan array binding signal (z-score) [15]: -0.005 | glycan array binding signal (z-score) (Kdn(a2-3)Gal(b1-3)GalNAc): 0.62 | glycan array binding signal (z-score) [16]: 5.61 | glycan array binding signal (z-score) [17]: -0.313 | glycan array binding signal (z-score) [18]: 2 | glycan array binding signal (z-score) [19]: -0.668
